Beta2AR agonist = human beta-2 adrenergic receptor agonism by FAP; 340,000 tested, 0.43% active; response, % (no concentration beside the values); P07550; Am2.2-beta2AR cells, FAP receptor internalization, flow cytometry; AID 504454;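 active means response above a set limit, near 3 SD of response in nonfluorescent compounds, cut at about 42% in these data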
GRK2 aptamer HTS = inhibitors of human GRK2 displacing RNA aptamer; P25098; bead flow cytometry, FAM-aptamer displacement from GRK2; inhibition of aptamer binding, % at 10 µM; 330,000 tested, 0.59% active; AID 488847;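 active means inhibition of aptamer binding above 40%, roughly 3 SD of noise, on plates passing a quality check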;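 further: median bead fluorescence of bound FAM aptamer so fluorescent compounds give negative values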
MEKK2wt PB1 HTS = raises or lowers MEK5 binding to wildtype human MEKK2 PB1 domain; 290,000 tested, 1.1% active; binding response (% of control), % at 10 µM; Q9Y2U5; bead flow cytometry, Alexa488-MEK5 binding to MEKK2 WT; actives lie on both sides; in the data active means binding response below about 67% or above about 130%
MEKK2mut PB1 HTS = signal of MEK5 binding to mutant human MEKK2 PB1 domain | AID 1530 | bead flow cytometry, Alexa488-MEK5 binding to MEKK2 mutant | 290,000 tested, 0.35% active | percent response, % at 10 µM; in the data active means percent response above about 24%, passing the limit was not always enough
MEKK3 PB1 HTS = MEKK3-MEK5 PB1 interaction, increase or decrease. bead-based flow cytometry, Alexa488-MEK5 binding to MEKK3; actives lie on both sides; 0 = blocked by unlabeled MEK5, 100 = vehicle. 290,000 tested, 1.4% active. binding response (% of control), % at 10 µM;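 active means binding response more than 3 SD above or below the average of its plate-row segment, actives on both sides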;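 further: Alexa488 bead fluorescence after subtracting the streptavidin-only scavenger bead signal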
Target sequence (Q99759 whole entry, looked up): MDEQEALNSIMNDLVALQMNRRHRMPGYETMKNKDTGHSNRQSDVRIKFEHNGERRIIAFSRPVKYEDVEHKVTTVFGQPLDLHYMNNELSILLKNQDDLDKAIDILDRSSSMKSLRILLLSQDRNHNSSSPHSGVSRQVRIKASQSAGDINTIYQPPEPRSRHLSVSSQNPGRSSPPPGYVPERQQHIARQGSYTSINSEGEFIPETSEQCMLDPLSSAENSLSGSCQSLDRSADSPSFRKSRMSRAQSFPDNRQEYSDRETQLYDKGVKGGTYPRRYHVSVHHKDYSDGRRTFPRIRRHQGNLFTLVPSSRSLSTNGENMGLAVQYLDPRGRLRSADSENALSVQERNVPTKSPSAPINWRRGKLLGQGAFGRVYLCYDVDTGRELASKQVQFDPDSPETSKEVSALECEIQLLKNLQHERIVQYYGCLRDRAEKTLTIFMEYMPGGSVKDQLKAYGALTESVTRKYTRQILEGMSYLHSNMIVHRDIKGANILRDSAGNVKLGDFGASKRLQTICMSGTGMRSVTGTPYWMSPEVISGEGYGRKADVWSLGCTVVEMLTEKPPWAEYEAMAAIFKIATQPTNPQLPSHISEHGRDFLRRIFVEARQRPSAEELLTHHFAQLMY
MEKK2wt confirm = raises or lowers MEK5 binding to wildtype human MEKK2, retest. shares compounds with MEKK3 PB1 HTS. bead flow cytometry, Alexa488-MEK5 binding to MEKK2 WT; actives lie on both sides. binding response (% of control), % at 10 µM. 5,900 tested, 2.4% active; in the data active means binding response below about 16% or above about 210%; inactive means in between
MEKK2mut confirm = signal of MEK5 binding to mutant human MEKK2, retest; shares compounds with MEKK3 PB1 HTS; bead flow cytometry, Alexa488-MEK5 binding to MEKK2 mutant; percent response, % at 10 µM; 5,900 tested, 2% active; in the data active means percent response mostly above about 71%, no sharp cut-off; inactive means mostly below about 38%;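 further: higher means compound restores mutant binding toward wildtype level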
MEKK3-MEK5 inh = confirmation of inhibitors of MEK5 binding to human MEKK3 | 5,900 tested, 1.8% active | bead flow cytometry, Alexa488-MEK5 binding to MEKK3; hits give low values | shares compounds with MEKK3 PB1 HTS | AID 1894 | binding response (% of control), % at 10 µM;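 active means binding response below 72% of control, or above a set upper limit, though filed actives all read lower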;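 further: 100% = DMSO only wells and 0% = binding blocked by excess unlabeled MEK5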
* hit, by the source's call; . = not tested or not shown; ! = not active in a repeat; [ ] = another dose, or the depositor's remark. A selection: hits, their analogues and other compounds. The true share with any hit is near 2.9%.

SMILES | Beta2AR agonist | GRK2 aptamer HTS | MEKK2wt PB1 HTS | MEKK2mut PB1 HTS | MEKK3 PB1 HTS | MEKK2wt confirm | MEKK2mut confirm | MEKK3-MEK5 inh
O=C(CSc1nc(C2CC2)nc2ccccc12)N1CCc2ccccc21 | 6 | . | . | . | . | . | . | .
CCOC(=O)c1ccc2c(c1)nc(SCC(=O)c1cc3ccccc3o1)n2CC | -1 | 4 | 55*[inhibitor] | -51 | 73*[inhibitor] | 98 | -3 | 100
Cc1onc(-c2ccccc2)c1-c1csc(N/N=C/c2ccccc2)n1 | 12 | 1 | 74 | -17 | 68*[inhibitor] | 99 | -1 | 99
CN(C(=O)CN1C(=O)S/C(=C\c2ccccc2)C1=O)C1CCS(=O)(=O)C1 (configuration not stated) | -1 | 0 | 98 | -1 | 100 | . | . | .
NC(N)=N/N=C/c1ccc2cccc(OCc3ccccc3)c2n1 | -3 | 0 | 148* | 31 | 104 | 2.0*[inhibitor] | -47 | 2.0*
O=C(CN1CCCC1)Nc1ccc(Oc2ccc(NC(=O)CN3CCCC3)cc2)cc1 | 14 | 0 | 1.0*[inhibitor] | -21 | 1.0*[inhibitor] | 128 | 21 | 106
O=C(NCc1ccco1)c1cccs1 | 3 | 4 | 84 | -11 | 77*[inhibitor] | 100 | -1 | 97
C=CCn1cnc2c(nnn2-c2ccc(C)c(C)c2)c1=O | -3 | 0 | 1.0*[inhibitor] | -72 | 2.0*[inhibitor] | 97 | -5 | 101
[O-]/C(=C(\C(=S)Nc1ccccc1F)[n+]1ccccc1)c1ccc(-c2ccccc2)cc1 | -1 | 1 | 95 | -2 | 98 | . | . | .
Cc1c(C(=O)Nc2ccccc2)cnn1-c1ccccc1 | -6 | 3 | . | . | . | . | . | .
O=C(CSc1ccc(-c2ccccn2)nn1)c1ccc(F)cc1 | -12 | 5 | 107 | -1 | 117 | . | . | .
O=C(CSC(=S)N1CCCC1)Nc1ncc(Cl)cc1Cl | -9 | 3 | . | . | . | . | . | .
COc1ccc(C(C)=O)cc1CSc1nc2ccccc2c(=O)n1-c1ccccc1 | 5 | 1 | 105 | 9 | 97 | . | . | .
O=C1CCc2ccc(OCCCCN3CCN(c4cccc(Cl)c4Cl)CC3)cc2N1 | 19 | 0 | 177*! | 15 | 113 | 1.0*[inhibitor] | -29 | 1.0*
Cc1cc(=O)c2cccc(Br)c2[nH]1 | 8 | 0 | 102 | 13 | 113 | . | . | .
O=c1[nH][nH]c(=O)c2nc(Nc3ccccc3)ncc12 | 0 | . | . | . | . | . | . | .
CCc1cc(=O)oc2c3c(cc(OCC(=O)NCCCOC)c12)OC(C)(C)CC3 | -10 | 0 | 96 | -1 | 96 | . | . | .
O=C(NCc1nc(-c2ccc(C(F)(F)F)cc2)no1)c1cccs1 | -8 | 0 | 110 | 3 | 109 | . | . | .
O=C(CN1C(=O)c2cccc([N+](=O)[O-])c2C1=O)N1CCN(c2ccc(F)cc2)CC1 | 5 | 0 | 53 | -17 | 47*[inhibitor] | 102 | 5 | 106
COc1nc2c(c(-c3cc(Br)cs3)c1C#N)Cc1ccccc1-2 | -4 | 1 | 127 | 25 | 133* | 98 | -4 | 102
CCC(C)NC(=O)C1CCN(c2nc(OC)nc(OC)n2)CC1 (configuration not stated) | 5 | 0 | -1.0*[inhibitor] | -4 | 0.0*[inhibitor] | 230* | 76* | 114
O=S(=O)(Nc1ccccc1)C1CCCCC1 | 0 | . | . | . | . | . | . | .
COCC1CCCN(C(=O)c2ccc3nc(Cc4cccc(Cl)c4)oc3c2)C1 (configuration not stated) | -8 | 11 | 109 | 7 | 102 | . | . | .
CCOC(=O)N1CCC(N(CCN(C)C)C(=S)Nc2ccccc2C)CC1 | 0 | 0 | 108 | 1 | 130* | 108 | 12 | 106
Cc1ccc(Oc2nc(-c3ccccc3)ncc2S(C)(=O)=O)cc1 | -10 | 1 | 1.0*[inhibitor] | -62 | 1.0*[inhibitor] | 102 | 3 | 104
SMILES | Beta2AR agonist | GRK2 aptamer HTS | MEKK2wt PB1 HTS | MEKK2mut PB1 HTS | MEKK3 PB1 HTS | MEKK2wt confirm | MEKK2mut confirm | MEKK3-MEK5 inh
CCOC(=O)C1CCN(C(=O)COc2ccc(Cl)cc2)CC1 | 5 | 3 | 100 | 1 | 103 | . | . | .
CC1CC2=C(C(=O)O1)C(C)Nc1ccccc1N2 (configuration not stated) | 5 | 1 | 105 | 1 | 155* | 102 | -1 | 100
O=C(c1c[nH]c(C(=O)C(Cl)(Cl)Cl)c1)c1ccccc1F | 11 | 1 | 102 | 4 | 101 | . | . | .
CCCCNC(=O)c1onc(CS(=O)(=O)c2ccccn2)c1C(=O)NCCCC | -1 | 2 | . | . | . | . | . | .
Cc1cc(C)cc(-n2c(N)c(C(=O)Nc3c(C)n(C)n(-c4ccccc4)c3=O)c3nc4ccccc4nc32)c1 | 11 | 3 | 84 | -1 | 111 | . | . | .
COc1ccc(N2CC(C(=O)Nc3ccccc3N3CCCC3)CC2=O)c(OC)c1 (configuration not stated) | -6 | 0 | . | . | . | . | . | .
CC(=O)c1ccc(OCCOc2ccc(C#N)cc2)cc1 | -3 | 0 | 127 | 24 | 130* | 102 | 6 | 104
O=C1CCCN1CC(O)CS(=O)(=O)Cc1ccccc1Cl (configuration not stated) | -7 | 1 | 95 | -3 | 97 | . | . | .
CC(/C=N/Nc1nc(C)cc(=O)[nH]1)=C\c1ccccc1 | -9 | 0 | 107 | -2 | 112 | . | . | .
C=CCc1ccc(OCC(O)CN2CCCCC2)c(OC)c1 (configuration not stated) | 3 | 0 | 115 | 5 | 105 | . | . | .
COc1cccc(N(C(=O)c2snc(C(N)=O)c2N)C(C(=O)NCC2CCCO2)c2ccc3ncccc3c2)c1 (configuration not stated) | -20 | 7 | 101 | -1 | 102 | . | . | .
O=C(O)c1[nH]c2ccccc2c1CC(=O)N1CCN(c2ccccc2)CC1 | -10 | 1 | 112 | 3 | 132* | 103 | 4 | 104
COc1ccccc1N(CC(=O)NCC1CCCO1)C(=O)CNS(=O)(=O)c1ccccc1 (configuration not stated) | -1 | 1 | 116 | 27 | 135* | 112 | 19 | 110
COc1ccc(N(CC(=O)N2CCN(c3ccc(F)cc3)CC2)S(=O)(=O)c2c(C)noc2C)cc1 | 0 | 0 | 96 | 2 | 97 | . | . | .
COc1ccc(-c2oc3ncnc(NCCCN(C)C)c3c2-c2ccc(OC)cc2)cc1 | 22 | 0 | 171* | 30* | 109 | 144 | 27 | 100
O=C1c2ccccc2N2C(=O)c3ccccc3C2N1Cc1ccccc1 (configuration not stated) | -5 | 1 | 112 | 32 | 130* | 103 | -3 | 102
Cc1ccc(OC(=O)c2cccnc2)cc1 | 1 | 0 | 56*[inhibitor] | -14 | 57*[inhibitor] | 102 | -1 | 106
